Assay results published in PMC7862700, “An all-to-all approach to the identification of sequence-specific readers for epigenetic DNA modifications on cytosine”.

Assays:
Assay in all cases: DAPPL (digital affinity profiling via proximity ligation, sequencing); 10 mM Tris-HCl pH 7.5, 50 mM NaCl, 1 mM DTT, 4% glycerol, room temperature, 30 min; GST-TFs on glutathione beads, 16-mer random dsDNA library, 0.1% formaldehyde crosslink after washing; high values mean tight binding
[1] = biological target: T1, FEV (Homo sapiens, UniProt Q99581 1-238); details: protein: recombinant; tags: N-terminal GST; dsDNA, one strand shown
T1 sequence: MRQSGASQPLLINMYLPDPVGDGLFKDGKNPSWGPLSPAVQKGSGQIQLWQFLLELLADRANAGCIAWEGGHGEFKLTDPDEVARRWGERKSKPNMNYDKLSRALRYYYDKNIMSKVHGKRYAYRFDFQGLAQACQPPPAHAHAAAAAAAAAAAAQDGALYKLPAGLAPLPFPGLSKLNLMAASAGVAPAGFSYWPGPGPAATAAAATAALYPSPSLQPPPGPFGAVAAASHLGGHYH
Procedure, shortened: (§1)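 Binding signal is given per hexamer as its read frequency for a factor divided by its frequency in the tag-only sample. GST-fused human transcription factors were expressed in yeast, captured on glutathione beads, barcoded with DNA and pooled with that sample, then incubated with 200 nmole of a 16-mer random double-stranded DNA library in Tris/NaCl/DTT/glycerol buffer for 30 min at room temperature. The pools were then washed, crosslinked, proximity-ligated, amplified by PCR and sequenced on an Illumina NextSeq500.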

[2] = biological target: ETV5 (Homo sapiens, UniProt P41161 1-510); details: protein: recombinant; tags: N-terminal GST; dsDNA, one strand shown
Procedure, shortened: as §1

[3] = biological target: HSF1 (Homo sapiens, UniProt Q00613 1-529); details: protein: recombinant; tags: N-terminal GST; chain copies: 3; dsDNA, one strand shown
Procedure, shortened: as §1

[4] = biological target: T2, SPIC (Homo sapiens, UniProt Q8N5J4 1-248); details: protein: recombinant; tags: N-terminal GST; dsDNA, one strand shown
T2 sequence: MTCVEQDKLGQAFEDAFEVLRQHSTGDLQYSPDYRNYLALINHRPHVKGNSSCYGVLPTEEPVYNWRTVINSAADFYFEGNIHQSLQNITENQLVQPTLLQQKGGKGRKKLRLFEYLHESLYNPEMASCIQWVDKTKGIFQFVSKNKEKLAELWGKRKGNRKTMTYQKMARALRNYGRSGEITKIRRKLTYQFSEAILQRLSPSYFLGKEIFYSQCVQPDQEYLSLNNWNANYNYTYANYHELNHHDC
Procedure, shortened: as §1

[5] = biological target: ELF4 (Homo sapiens, UniProt Q99607 1-663); details: protein: recombinant; tags: N-terminal GST; dsDNA, one strand shown
Procedure, shortened: as §1

[6] = biological target: T3, ELK4 (Homo sapiens, UniProt P28324-2 1-405); details: protein: recombinant; tags: N-terminal GST; dsDNA, one strand shown
T3 sequence: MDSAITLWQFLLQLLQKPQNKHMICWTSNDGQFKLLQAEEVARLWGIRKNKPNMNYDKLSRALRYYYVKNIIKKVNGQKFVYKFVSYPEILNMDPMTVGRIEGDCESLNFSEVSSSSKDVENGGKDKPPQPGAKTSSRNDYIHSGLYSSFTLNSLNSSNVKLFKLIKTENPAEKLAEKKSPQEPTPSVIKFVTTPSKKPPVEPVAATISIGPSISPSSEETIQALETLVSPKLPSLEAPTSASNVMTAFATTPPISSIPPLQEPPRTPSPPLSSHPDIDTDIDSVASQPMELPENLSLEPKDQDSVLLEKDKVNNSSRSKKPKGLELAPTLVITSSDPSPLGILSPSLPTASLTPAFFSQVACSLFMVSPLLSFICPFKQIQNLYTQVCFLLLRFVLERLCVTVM
Procedure, shortened: as §1

[7] = biological target: T4, ETV2 (Homo sapiens, UniProt O00321 1-342); details: protein: recombinant; tags: N-terminal GST; dsDNA, one strand shown
T4 sequence: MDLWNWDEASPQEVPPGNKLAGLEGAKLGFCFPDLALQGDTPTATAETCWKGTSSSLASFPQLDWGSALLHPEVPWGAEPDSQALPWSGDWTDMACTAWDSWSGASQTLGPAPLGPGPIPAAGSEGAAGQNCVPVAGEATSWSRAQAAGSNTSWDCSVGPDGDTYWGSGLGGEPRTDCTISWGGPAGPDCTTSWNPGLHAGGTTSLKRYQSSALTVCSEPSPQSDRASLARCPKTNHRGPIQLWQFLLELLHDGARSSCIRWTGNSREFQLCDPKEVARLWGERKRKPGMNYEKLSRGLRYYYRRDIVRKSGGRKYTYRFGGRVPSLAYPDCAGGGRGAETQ
Procedure, shortened: as §1

[8] = biological target: T5, ELF3 (Homo sapiens, UniProt P78545 1-371); details: protein: recombinant; tags: N-terminal GST; dsDNA, one strand shown
T5 sequence: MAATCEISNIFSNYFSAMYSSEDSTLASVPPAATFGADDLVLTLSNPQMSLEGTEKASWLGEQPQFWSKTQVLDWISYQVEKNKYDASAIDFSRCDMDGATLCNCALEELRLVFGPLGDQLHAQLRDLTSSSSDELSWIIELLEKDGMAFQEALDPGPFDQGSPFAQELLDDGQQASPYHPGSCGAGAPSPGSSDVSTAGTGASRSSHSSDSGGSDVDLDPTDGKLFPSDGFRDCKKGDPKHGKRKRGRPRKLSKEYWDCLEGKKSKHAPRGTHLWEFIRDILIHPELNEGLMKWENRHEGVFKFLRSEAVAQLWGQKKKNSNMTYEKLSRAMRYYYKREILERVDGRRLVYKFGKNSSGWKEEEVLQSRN
Procedure, shortened: as §1

[9] = biological target: CRX (Homo sapiens, UniProt O43186 1-299); details: protein: recombinant; tags: N-terminal GST; dsDNA, one strand shown
Procedure, shortened: as §1

[10] = biological target: ETV1 (Homo sapiens, UniProt P50549 1-477); details: protein: recombinant; tags: N-terminal GST; dsDNA, one strand shown
Procedure, shortened: as §1

[11] = biological target: T6, ERF (Homo sapiens, UniProt P50548 1-548); details: protein: recombinant; tags: N-terminal GST; dsDNA, one strand shown
T6 sequence: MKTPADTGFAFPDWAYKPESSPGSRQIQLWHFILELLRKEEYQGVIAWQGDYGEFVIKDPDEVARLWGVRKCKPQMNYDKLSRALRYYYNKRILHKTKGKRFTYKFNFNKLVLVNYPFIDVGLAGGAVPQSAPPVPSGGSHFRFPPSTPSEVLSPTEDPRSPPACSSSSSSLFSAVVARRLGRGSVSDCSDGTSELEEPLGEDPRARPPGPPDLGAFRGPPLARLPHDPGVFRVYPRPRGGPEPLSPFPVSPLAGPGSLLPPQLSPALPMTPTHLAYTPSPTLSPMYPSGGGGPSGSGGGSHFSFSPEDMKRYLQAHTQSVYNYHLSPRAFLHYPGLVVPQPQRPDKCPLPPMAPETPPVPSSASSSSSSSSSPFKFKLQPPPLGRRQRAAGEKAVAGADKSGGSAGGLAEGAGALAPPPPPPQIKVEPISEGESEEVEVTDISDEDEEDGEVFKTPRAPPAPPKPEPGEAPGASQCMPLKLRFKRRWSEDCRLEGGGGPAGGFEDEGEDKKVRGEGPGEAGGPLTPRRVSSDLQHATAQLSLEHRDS
Procedure, shortened: as §1

[12] = biological target: T7, ETV3L (Homo sapiens, UniProt Q6ZN32 1-361); details: protein: recombinant; tags: N-terminal GST; dsDNA, one strand shown
T7 sequence: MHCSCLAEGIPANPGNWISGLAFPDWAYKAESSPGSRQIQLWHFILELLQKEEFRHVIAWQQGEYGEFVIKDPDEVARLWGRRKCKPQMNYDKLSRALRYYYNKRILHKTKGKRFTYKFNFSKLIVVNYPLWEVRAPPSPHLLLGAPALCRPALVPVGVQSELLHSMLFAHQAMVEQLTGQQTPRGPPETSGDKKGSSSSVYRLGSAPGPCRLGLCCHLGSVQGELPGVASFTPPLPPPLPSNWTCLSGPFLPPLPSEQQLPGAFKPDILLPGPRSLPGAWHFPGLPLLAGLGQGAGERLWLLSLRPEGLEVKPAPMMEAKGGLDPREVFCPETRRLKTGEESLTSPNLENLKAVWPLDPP
Procedure, shortened: as §1

[13] = biological target: T8, ETS2 (Homo sapiens, UniProt P15036 1-469); details: protein: recombinant; tags: N-terminal GST; dsDNA, one strand shown
T8 sequence: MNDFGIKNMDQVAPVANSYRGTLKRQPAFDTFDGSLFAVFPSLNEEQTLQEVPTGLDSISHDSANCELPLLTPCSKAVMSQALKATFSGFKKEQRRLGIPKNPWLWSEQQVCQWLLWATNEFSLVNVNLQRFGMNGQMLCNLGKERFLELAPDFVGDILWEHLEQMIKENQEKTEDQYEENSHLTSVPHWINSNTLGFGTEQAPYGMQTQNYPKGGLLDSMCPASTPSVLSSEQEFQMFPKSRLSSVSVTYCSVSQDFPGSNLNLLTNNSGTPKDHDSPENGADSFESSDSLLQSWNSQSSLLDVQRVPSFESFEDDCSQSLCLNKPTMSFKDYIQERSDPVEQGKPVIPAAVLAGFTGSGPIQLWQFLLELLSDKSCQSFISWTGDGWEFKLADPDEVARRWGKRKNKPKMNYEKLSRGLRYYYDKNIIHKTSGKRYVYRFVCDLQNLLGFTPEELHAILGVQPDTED
Procedure, shortened: as §1

[14] = biological target: T9, SPDEF (Homo sapiens, UniProt O95238 1-335); details: protein: recombinant; tags: N-terminal GST; dsDNA, one strand shown
T9 sequence: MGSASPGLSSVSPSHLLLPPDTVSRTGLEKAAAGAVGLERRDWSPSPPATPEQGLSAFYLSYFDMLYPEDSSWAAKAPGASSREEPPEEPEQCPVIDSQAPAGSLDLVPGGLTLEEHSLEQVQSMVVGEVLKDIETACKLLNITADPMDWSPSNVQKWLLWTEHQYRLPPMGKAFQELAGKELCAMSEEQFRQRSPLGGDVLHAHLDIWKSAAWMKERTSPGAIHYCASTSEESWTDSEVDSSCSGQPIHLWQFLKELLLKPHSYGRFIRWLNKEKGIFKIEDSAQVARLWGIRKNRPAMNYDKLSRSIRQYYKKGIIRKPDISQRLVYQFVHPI
Procedure, shortened: as §1

[15] = biological target: T10, ETV7 (Homo sapiens, UniProt Q9Y603 1-341); details: protein: recombinant; tags: N-terminal GST; dsDNA, one strand shown
T10 sequence: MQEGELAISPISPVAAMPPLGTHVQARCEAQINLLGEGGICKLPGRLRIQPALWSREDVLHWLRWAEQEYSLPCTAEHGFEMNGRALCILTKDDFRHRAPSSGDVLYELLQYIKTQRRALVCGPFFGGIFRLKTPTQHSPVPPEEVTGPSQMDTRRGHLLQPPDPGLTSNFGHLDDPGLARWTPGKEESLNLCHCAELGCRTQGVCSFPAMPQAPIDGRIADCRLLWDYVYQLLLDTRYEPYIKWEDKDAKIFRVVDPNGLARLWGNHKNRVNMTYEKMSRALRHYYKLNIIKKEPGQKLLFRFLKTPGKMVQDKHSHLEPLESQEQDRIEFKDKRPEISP
Procedure, shortened: as §1

[16] = biological target: T11, ELF5 (Homo sapiens, UniProt Q9UKW6-2 1-255); details: protein: recombinant; tags: N-terminal GST; dsDNA, one strand shown
T11 sequence: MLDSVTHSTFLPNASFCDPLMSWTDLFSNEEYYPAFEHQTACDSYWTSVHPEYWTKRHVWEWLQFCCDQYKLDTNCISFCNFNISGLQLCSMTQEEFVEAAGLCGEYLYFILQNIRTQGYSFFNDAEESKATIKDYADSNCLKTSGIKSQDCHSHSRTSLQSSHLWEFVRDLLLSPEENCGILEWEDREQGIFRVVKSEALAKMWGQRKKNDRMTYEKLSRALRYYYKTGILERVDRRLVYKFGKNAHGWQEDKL
Procedure, shortened: as §1

[17] = biological target: T12, ETV3 (Homo sapiens, UniProt P41162-2 1-143); details: protein: recombinant; tags: N-terminal GST; dsDNA, one strand shown
T12 sequence: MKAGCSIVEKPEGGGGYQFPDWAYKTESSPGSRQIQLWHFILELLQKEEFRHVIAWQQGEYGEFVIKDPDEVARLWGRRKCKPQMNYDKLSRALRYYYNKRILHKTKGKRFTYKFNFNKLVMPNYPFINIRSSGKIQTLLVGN
Procedure, shortened: as §1

[18] = biological target: ETV6 (Homo sapiens, UniProt P41212 1-452); details: protein: recombinant; tags: N-terminal GST; dsDNA, one strand shown
Procedure, shortened: as §1

ETV1, sequence (P50549 whole entry): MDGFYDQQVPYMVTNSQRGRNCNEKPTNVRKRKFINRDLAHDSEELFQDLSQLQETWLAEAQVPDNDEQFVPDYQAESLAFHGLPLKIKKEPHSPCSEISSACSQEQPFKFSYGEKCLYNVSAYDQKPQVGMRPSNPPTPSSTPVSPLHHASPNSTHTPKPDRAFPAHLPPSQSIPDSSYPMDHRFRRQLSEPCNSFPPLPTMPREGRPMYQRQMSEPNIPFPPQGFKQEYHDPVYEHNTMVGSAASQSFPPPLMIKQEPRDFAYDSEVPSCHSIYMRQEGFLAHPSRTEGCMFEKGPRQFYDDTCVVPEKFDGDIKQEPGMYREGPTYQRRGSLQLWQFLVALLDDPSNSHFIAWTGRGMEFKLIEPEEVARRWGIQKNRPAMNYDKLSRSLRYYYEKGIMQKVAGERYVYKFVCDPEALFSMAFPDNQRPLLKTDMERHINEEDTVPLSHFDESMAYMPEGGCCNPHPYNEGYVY
ETV6, sequence (P41212 whole entry): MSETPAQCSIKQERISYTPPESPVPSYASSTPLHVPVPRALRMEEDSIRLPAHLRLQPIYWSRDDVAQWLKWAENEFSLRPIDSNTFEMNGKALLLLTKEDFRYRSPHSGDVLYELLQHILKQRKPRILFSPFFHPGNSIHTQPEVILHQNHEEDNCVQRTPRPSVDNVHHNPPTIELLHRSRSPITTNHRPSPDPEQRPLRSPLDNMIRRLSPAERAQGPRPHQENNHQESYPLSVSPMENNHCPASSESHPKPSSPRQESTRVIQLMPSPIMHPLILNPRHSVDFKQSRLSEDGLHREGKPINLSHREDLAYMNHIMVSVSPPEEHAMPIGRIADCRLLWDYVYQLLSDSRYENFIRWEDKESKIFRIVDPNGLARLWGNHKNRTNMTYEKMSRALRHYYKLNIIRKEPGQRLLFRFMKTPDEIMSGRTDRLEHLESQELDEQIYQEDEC
ETV5, sequence (P41161 whole entry): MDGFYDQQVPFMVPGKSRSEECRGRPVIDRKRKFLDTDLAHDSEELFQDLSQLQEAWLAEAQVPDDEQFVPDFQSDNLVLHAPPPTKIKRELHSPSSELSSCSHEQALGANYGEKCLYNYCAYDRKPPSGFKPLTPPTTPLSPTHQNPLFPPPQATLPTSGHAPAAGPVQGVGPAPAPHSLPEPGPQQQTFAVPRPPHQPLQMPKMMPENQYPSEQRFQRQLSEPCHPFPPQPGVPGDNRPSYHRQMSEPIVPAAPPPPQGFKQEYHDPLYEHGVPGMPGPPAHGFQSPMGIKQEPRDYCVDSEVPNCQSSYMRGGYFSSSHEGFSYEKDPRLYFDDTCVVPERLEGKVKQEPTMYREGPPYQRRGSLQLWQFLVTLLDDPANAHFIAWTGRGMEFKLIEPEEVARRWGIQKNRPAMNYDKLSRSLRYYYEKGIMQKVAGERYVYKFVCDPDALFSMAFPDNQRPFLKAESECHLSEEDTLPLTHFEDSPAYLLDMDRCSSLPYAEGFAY
HSF1, sequence (Q00613 whole entry): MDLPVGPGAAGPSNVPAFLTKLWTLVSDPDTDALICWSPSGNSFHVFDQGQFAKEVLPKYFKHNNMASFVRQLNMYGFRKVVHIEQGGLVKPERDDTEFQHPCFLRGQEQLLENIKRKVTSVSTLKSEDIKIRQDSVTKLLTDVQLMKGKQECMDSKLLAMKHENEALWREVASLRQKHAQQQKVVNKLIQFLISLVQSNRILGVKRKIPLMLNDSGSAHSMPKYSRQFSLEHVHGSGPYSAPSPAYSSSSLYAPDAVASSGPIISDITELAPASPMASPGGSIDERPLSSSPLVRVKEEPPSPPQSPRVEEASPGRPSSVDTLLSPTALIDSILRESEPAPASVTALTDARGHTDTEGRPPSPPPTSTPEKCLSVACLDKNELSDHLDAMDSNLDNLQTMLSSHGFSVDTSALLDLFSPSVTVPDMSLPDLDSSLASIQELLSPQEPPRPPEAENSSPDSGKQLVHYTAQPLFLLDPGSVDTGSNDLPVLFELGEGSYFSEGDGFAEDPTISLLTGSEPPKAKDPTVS
ELF4, sequence (Q99607 whole entry): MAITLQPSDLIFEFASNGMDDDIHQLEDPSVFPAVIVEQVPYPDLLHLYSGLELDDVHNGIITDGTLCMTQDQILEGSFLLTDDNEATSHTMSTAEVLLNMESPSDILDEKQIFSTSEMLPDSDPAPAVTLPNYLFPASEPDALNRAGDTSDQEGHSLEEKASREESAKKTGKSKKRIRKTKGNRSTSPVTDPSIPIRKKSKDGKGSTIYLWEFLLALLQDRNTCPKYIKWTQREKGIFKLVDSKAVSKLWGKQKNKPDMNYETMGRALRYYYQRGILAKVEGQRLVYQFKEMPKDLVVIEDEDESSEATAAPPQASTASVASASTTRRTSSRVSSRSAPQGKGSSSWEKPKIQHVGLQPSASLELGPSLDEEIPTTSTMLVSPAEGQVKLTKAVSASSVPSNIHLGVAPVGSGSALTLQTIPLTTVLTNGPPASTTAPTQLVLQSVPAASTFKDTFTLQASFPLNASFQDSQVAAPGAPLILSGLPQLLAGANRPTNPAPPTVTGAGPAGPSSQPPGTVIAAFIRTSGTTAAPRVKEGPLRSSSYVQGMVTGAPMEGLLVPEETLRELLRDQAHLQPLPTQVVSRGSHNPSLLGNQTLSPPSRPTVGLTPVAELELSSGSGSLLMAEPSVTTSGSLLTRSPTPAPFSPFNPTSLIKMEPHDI
CRX, sequence (O43186 whole entry): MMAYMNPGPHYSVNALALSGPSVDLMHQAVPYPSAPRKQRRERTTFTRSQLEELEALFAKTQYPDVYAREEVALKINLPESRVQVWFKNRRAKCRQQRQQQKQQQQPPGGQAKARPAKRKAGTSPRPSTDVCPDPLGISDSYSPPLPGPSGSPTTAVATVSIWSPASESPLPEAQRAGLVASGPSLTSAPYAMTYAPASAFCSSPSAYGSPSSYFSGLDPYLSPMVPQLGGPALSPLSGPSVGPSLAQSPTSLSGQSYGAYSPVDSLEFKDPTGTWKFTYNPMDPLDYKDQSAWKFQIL

Sequence: TGGGCT
- binding signal [1]: 1.35 fold enrichment (6-mer frequency, TF over GST control)
- binding signal [2]: 1.4 fold enrichment (6-mer frequency, TF over GST control)
- binding signal [3]: 1.19 fold enrichment (6-mer frequency, TF over GST control)
- binding signal [4]: 1.28 fold enrichment (6-mer frequency, TF over GST control)
- binding signal [5]: 1.36 fold enrichment (6-mer frequency, TF over GST control)
- binding signal [6]: 1.29 fold enrichment (6-mer frequency, TF over GST control)
- binding signal [7]: 1.26 fold enrichment (6-mer frequency, TF over GST control)
- binding signal [8]: 1.4 fold enrichment (6-mer frequency, TF over GST control)
- binding signal [9]: 1.3 fold enrichment (6-mer frequency, TF over GST control)
- binding signal [10]: 1.42 fold enrichment (6-mer frequency, TF over GST control)
- binding signal [11]: 1.27 fold enrichment (6-mer frequency, TF over GST control)
- binding signal [12]: 1.45 fold enrichment (6-mer frequency, TF over GST control)
- binding signal [13]: 1.5 fold enrichment (6-mer frequency, TF over GST control)
- binding signal [14]: 1.28 fold enrichment (6-mer frequency, TF over GST control)
- binding signal [15]: 1.49 fold enrichment (6-mer frequency, TF over GST control)
- binding signal [16]: 1.32 fold enrichment (6-mer frequency, TF over GST control)
- binding signal [17]: 1.41 fold enrichment (6-mer frequency, TF over GST control)
- binding signal [18]: 1.32 fold enrichment (6-mer frequency, TF over GST control)
